{"source": "paper PMC10726135", "about": "“HNF4α isoforms regulate the circadian balance between carbohydrate and lipid metabolism in the liver”", "note": "In all, about 18,000 sequences were measured (“log2 normalized intensity”: median about 0.39, highest 2% from about 6.6 on). Shown is part of a subset that was picked to be rich in the highest values.", "data": [{"target": "T1, HNF4alpha2 (COS-7 nuclear extract) (Homo sapiens, UniProt P41235 1-474)", "T1 sequence": "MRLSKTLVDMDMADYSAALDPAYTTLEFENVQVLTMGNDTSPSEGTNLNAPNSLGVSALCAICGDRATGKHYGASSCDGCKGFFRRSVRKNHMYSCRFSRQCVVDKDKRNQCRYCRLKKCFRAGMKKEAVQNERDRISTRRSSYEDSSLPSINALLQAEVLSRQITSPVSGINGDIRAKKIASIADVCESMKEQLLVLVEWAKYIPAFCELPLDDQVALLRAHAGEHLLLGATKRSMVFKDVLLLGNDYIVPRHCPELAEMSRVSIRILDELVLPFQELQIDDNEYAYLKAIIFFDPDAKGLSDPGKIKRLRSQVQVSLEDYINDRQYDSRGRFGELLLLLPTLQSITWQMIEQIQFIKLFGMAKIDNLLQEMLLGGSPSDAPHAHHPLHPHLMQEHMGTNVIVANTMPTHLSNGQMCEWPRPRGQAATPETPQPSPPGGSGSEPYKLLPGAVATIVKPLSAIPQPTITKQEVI", "test": "protein-binding microarray; COS-7 nuclear extract on double-stranded Agilent 4x180k PBM; binding buffer, salt, pH and temperature not given in the material; high values mean tight binding", "details": "chain copies: 2; label: 3' end of strand 1 on the slide; dsDNA, one strand shown", "method_in_brief": "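Nuclear extracts of COS-7 cells transiently transfected with a human HNF4α isoform were applied to a custom Agilent SurePrint G3 4x180k array bearing ~44,000 double-stranded ~60-nt test sequences, each in quadruplicate. The bound protein was imaged on an Agilent G2565CA scanner at 2-µm resolution. Binding signal is the normalized, background-corrected gProcessedSignal from Agilent software.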", "units": {"binding signal": "log2 normalized intensity"}, "values": [{"sequence": "GTCACCCTCCCCGCCACCCCCCAGAGGGCCGCCTAGGGAGATTAGAGTATCGGTCGA", "binding signal": 6.08}, {"sequence": "GAGGCTGCTCTCTGTCCCTGCACCCTACCCGCCTAGGGAGATTAGAGTATCGGTCGA", "binding signal": 1.6}, {"sequence": "GTCTTAGGGACTAAGCTTGTAGACCAAGGAGCCTAGGGAGATTAGAGTATCGGTCGA", "binding signal": 0.172}, {"sequence": "TTTTTTCAAGTGTTAGCTGTTTCCAAATATGCCTAGGGAGATTAGAGTATCGGTCGA", "binding signal": 1.42}, {"sequence": "GTGGTCCTAAAATTGACCTTTGATCACTCAGCCTAGGGAGATTAGAGTATCGGTCGA", "binding signal": 9.68}, {"sequence": "TGAGAATCTGACCTTTGGTTAACTTCTTAAGCCTAGGGAGATTAGAGTATCGGTCGA", "binding signal": 4.02}, {"sequence": "GAATCACTCACTGACCTCTTTTGGATTTTTGCCTAGGGAGATTAGAGTATCGGTCGA", "binding signal": 1.73}, {"sequence": "GGAAGTCCAGCATTCTTTTCCCCATACCAGGCCTAGGGAGATTAGAGTATCGGTCGA", "binding signal": 1.33}, {"sequence": "AGGGTGACCCCTGTGGTACAGGCAGTGACTGCCTAGGGAGATTAGAGTATCGGTCGA", "binding signal": 1.48}, {"sequence": "CGTCCGTCACCCCTTTCTTTGATTAGGAAAGCCTAGGGAGATTAGAGTATCGGTCGA", "binding signal": 1.54}, {"sequence": "ACCCCACGGACTTAAATTGTGCTGTGTCAGGCCTAGGGAGATTAGAGTATCGGTCGA", "binding signal": 1.49}, {"sequence": "ATCTGACCTTTGGTTAACTTCTTAACTTGGGCCTAGGGAGATTAGAGTATCGGTCGA", "binding signal": 2.97}, {"sequence": "TAACAGGATTTTTGCTGAAGACAGGCCAGGGCCTAGGGAGATTAGAGTATCGGTCGA", "binding signal": -0.417}, {"sequence": "TGATAGCCATCTGGTGGACTTTGCTCTGCTGCCTAGGGAGATTAGAGTATCGGTCGA", "binding signal": 7.44}, {"sequence": "CTTTGCCCTCCCTAAATCCAGAGGTATTTGGCCTAGGGAGATTAGAGTATCGGTCGA", "binding signal": 1.88}, {"sequence": "ACGTCAGAACTGTCCTTTAACCTCCCTGCAGCCTAGGGAGATTAGAGTATCGGTCGA", "binding signal": 1.99}, {"sequence": "CTCTCGGGCCAGCTGTACAAATAAAGGATGGCCTAGGGAGATTAGAGTATCGGTCGA", "binding signal": -0.146}, {"sequence": "GAATTTCATTTTGCTCTTTGTTCAGATACAGCCTAGGGAGATTAGAGTATCGGTCGA", "binding signal": 1.33}, {"sequence": "CACACACACACACATTGCAGTATGCCCCCCGCCTAGGGAGATTAGAGTATCGGTCGA", "binding signal": 5.1}, {"sequence": "GCCTGTCAGGCCCAGAAACACTGAACCTTGGCCTAGGGAGATTAGAGTATCGGTCGA", "binding signal": 1.63}, {"sequence": "TATCAGCTCTCCGTGGACTTTGCCCCCTACGCCTAGGGAGATTAGAGTATCGGTCGA", "binding signal": 11.1}, {"sequence": "GCTTTTGGAAGGACTTCGAATGGTATGCTAGCCTAGGGAGATTAGAGTATCGGTCGA", "binding signal": 0.461}, {"sequence": "CTGAAGAATTTGGACTTTGCACTAAAAGCCGCCTAGGGAGATTAGAGTATCGGTCGA", "binding signal": 6.95}, {"sequence": "CAGATCCAGTGGACTCTCTGTTTGATCAGCGCCTAGGGAGATTAGAGTATCGGTCGA", "binding signal": 1.51}, {"sequence": "GAATAATCCCCTCCTGGACTTTGGTCTCATGCCTAGGGAGATTAGAGTATCGGTCGA", "binding signal": 7.15}, {"sequence": "CTTTCTCCTCCCCTCCCCTCCCCCCACTCAGCCTAGGGAGATTAGAGTATCGGTCGA", "binding signal": 6.94}]}]}
